Hits are enriched below; roughly 2.4% of the tested compounds scored in any of these assays.
D2 antagonist: antagonizes the human D2 dopamine receptor; HEK293 TREx D2 cells, calcium flux, dopamine EC80; inhibition, % at 10 µM; actives 2% (n = 340,000); in the data active means inhibition above about 30%; inactive means below that, where a call was filed
Target sequence (P14416 whole entry, looked up): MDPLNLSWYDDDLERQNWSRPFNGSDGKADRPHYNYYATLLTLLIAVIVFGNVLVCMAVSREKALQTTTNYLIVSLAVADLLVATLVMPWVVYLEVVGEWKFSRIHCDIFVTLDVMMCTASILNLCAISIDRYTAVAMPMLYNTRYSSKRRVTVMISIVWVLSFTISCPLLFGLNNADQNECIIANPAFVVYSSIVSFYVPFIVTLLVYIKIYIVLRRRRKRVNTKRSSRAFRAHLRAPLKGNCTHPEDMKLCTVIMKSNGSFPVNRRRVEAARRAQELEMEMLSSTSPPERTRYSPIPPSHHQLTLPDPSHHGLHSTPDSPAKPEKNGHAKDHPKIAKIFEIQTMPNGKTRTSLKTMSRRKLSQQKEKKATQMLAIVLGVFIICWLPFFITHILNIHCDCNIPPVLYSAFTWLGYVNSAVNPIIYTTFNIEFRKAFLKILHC
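Tetracycline-induced HEK293 TREx cells expressing D2 receptor forced-coupled to calcium signalling, loaded with no-wash calcium dye. Compounds added and calcium flux read 180 s, then dopamine added at EC80 and read a further 180 s.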
D2 PAM-1: positively modulates the human D2 dopamine receptor allosterically; P14416; HEK293 T-REx D2, calcium flux, EC20 dopamine potentiation; potentiation, % at 10 µM; actives 0.34% (n = 340,000);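 active means potentiation over 3 SD above the plate norm, cut at about 30% in these data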
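Tetracycline-induced Hek293 Trex D2 cells, force-coupled to calcium, loaded with no-wash calcium dye. Compound added with 180 s kinetic read for agonism, then EC20 dopamine and a further 180 s read for potentiation.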
D2 PAM-2: potentiates the human D2 dopamine receptor allosterically | P14416 | DiscoveRx D2 beta-arrestin cells, luminescence, 90 min; 100% = 57 uM dopamine signal | potentiation, % (concentration not given with the values) | actives 0.23% (n = 360,000) | AID 624464; in the data active means potentiation above about 50%
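PathHunter beta-arrestin assay in DiscoveRx D2 cells. Compounds were added with an EC20 of dopamine (50 nM final) for 90 min at 37 deg C. Luminescence was read 1 h after detection reagent, with 57 uM dopamine as the EC100 control.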
D2 ag-1: human D2 receptor agonism in beta-arrestin assay; P14416; DiscoveRx PathHunter D2 beta-arrestin, luminescence, 90 min; 100% = 57 uM dopamine signal; activation, % (no concentration beside the values); actives 0.084% (n = 360,000); in the data active means activation above about 40%
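DiscoveRx PathHunter D2 beta-arrestin cells (2,100/well) attached overnight, then compound-stimulated 90 min at 37 C in HBSS/10 mM HEPES/0.1% Tween-20 buffer; beta-galactosidase complementation read by luminescence after 1 h at ambient temperature. Dopamine 57 uM final (EC100) as control.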
D2 ag-2: agonists of human D2 dopamine receptor; P14416; HEK293 T-REx D2 cells, calcium flux agonist mode; activation, % at 2 µM; actives 0.53% (n = 340,000);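 active means activation over 3 SD above normal in the single-dose calcium agonist read, cut at about 30% in these data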
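Tetracycline-induced HEK293 Trex cells with D2 receptor force-coupled to calcium signaling, plated overnight at 30 C and loaded with no-wash calcium dye. Calcium flux read kinetically for 180 s after compound addition; responses flag agonists.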
Large screens that a line does not name were inactive.

Cc1nn(S(=O)(=O)c2ccc(C(C)C)cc2)c(C)c1S(=O)(=O)N1CCCCC1	none (no result: D2 antagonist, D2 PAM-2, D2 ag-1)
CN(c1ccccc1)S(=O)(=O)c1cccc(NC(=O)CN2CCc3ccccc3C2)c1	D2 antagonist 33, D2 ag-1 inconclusive
O=C(CC(c1cccs1)N1Cc2ccccc2C1=O)Nc1ccccc1F (centres undefined)	none (no result: D2 antagonist, D2 PAM-2, D2 ag-1)
Cc1cc(=O)oc2cc(NC(=O)C(C)Oc3ccc(F)cc3)ccc12 (centres undefined)	D2 antagonist 35
CC(=O)Nc1ccc(S(=O)(=O)N2CCC(n3c(C(F)(F)F)nc4cccnc43)CC2)cc1	none (no result: D2 antagonist, D2 PAM-2, D2 ag-1, D2 ag-2)
O=C(Cc1ccccc1)NCCSCc1ccc(Cl)cc1	none
Cc1ccc2c(c1)c(=O)c(C(=O)c1ccccc1)cn2Cc1ccccc1F	none (no result: D2 antagonist, D2 PAM-2, D2 ag-1)
CC(C)(C)C(=O)Cn1c(=O)n(CCCCCC(=O)NCc2ccc3c(c2)OCO3)c(=O)c2sccc21	none (no result: D2 antagonist, D2 PAM-2, D2 ag-1)
COC(=O)c1cc(C(=O)c2ccc(Cl)cc2Cl)cn1C	D2 PAM-1 38
COc1ccc(N2CCN(CCCNC(=O)Cn3c(=O)c4cccn4c4cccnc43)CC2)cc1	none
CCc1ccc2c(CN3CCc4cc(OC)c(OC)cc4C3)cc(=O)oc2c1	D2 antagonist 32
CCCNC(=O)CC(NS(=O)(=O)c1ccc(OC)cc1)c1ccco1 (centres undefined)	D2 PAM-1 35
COc1ccc(OC)c(NC(=O)C2(C)CCN2Cc2ccccc2OC(F)F)c1 (centres undefined)	D2 ag-1 108 (no result: D2 antagonist, D2 PAM-1, D2 ag-2)
CC(=O)Nc1ccc(Nc2c3c4c(cccc4n(C)c2=O)C(=O)c2ccccc2-3)cc1	none
CC(C)c1ccc(OCC(=O)Nc2c3c(nn2C(C)(C)C)CS(=O)(=O)C3)cc1	D2 PAM-2 57
CCCCN(C)C(=O)C1CCCN(c2ncnc3onc(C)c23)C1 (centres undefined)	none (no result: D2 antagonist, D2 PAM-2, D2 ag-1)
O=C(Nc1ccccc1)C1COc2ccccc2O1 (centres undefined)	none
O=C(Nc1ccccc1C(=O)NC1CCCCC1)c1ccccc1	none
CCN(CC)S(=O)(=O)c1ccc(C(=O)OCCN2C(=O)c3cccc4c(N5CCOCC5)ccc(c34)C2=O)cc1	none
Cn1c(=O)oc2cc(S(=O)(=O)NCCN3CCCCCC3)ccc21	none
Cc1ccc(C)c(N2CCN(CCCNC(=O)CCn3c(=O)c4cccn4c4cccnc43)CC2)c1	none
COc1ccc(OCC(=O)OCC(=O)NCc2ccco2)cc1	none
O=C(Nc1ccnn1C1CCN(Cc2ccccc2)CC1)c1ccccc1Cl	none
O=C(Nc1cccnc1)C1COc2ccccc2O1 (centres undefined)	D2 PAM-1 41
CC1(C)Cc2c(ccc3ccccc23)/C(=C/C(=O)N2CCCCC2)N1	D2 antagonist 32.7
COc1ccc(C)cc1NC(=O)C1CCN(S(=O)(=O)c2ccc3[nH]c(=O)oc3c2)CC1	none (no result: D2 antagonist, D2 PAM-2, D2 ag-1)
COc1ccccc1N1CCN(C2CCN(C(=O)c3cccc(F)c3)CC2)CC1	none
Cc1ccc(Nc2nnc(SCC(=O)NC3CCS(=O)(=O)C3)s2)c(C)c1 (centres undefined)	D2 antagonist 39
COc1ccc(COc2ccccc2C(=O)NCc2ccccc2)cc1F	D2 antagonist 41.5
Cc1cc(C[n+]2cc(Br)ccc2N)c2ncccc2c1	D2 antagonist 32
COc1ccc(OC)c(S(=O)(=O)N2CCN(CC(O)COc3ccccc3)CC2)c1 (centres undefined)	D2 antagonist 47.9
Cc1ccc(N2CCN(CC(O)COc3ccccc3)CC2)cc1 (centres undefined)	D2 antagonist 39
CCOC(=O)c1c(C)c(-c2ccccc2)n(CC(=O)Nc2cc(C)ccc2OC)c1C	none (no result: D2 antagonist, D2 PAM-2, D2 ag-1)
NC(=O)c1ccccc1N/C=C/C(=O)c1cccs1	D2 PAM-1 31
CN(C)S(=O)(=O)c1cccc(C(=O)NCc2ccco2)c1	none
O=C(C1CCN(S(=O)(=O)Cc2ccccc2)CC1)N1CCN(c2ccc(F)cc2)CC1	none (no result: D2 antagonist, D2 PAM-2, D2 ag-1)
O=C(/C=C/c1cccs1)NC1CCS(=O)(=O)C1 (centres undefined)	D2 ag-2 31.8
CCc1ccccc1NC(=O)CN1CCCN(Cc2cc(C)ccc2C)S1(=O)=O	none (no result: D2 antagonist, D2 PAM-2, D2 ag-1)
CCC(C)NS(=O)(=O)c1ccc(OCC(=O)Nc2ccc3c(c2)OCCO3)cc1 (centres undefined)	D2 PAM-1 48
CSc1oc(-c2ccccc2)nc1S(=O)(=O)c1ccc(C)cc1	D2 antagonist 34
CCOC(=O)C1(CCOc2ccccc2)CCN(Cc2ccc(-n3cccn3)cc2)CC1	D2 antagonist 35
COc1ccc(COc2ccc(S(=O)(=O)N3CCCC3)cc2C(N)=O)cc1F	D2 PAM-1 30.4
O=C(CCN1CCN(c2ccc(Cl)cc2)CC1)Nc1ccccc1F	D2 antagonist 35.9
CCO[C@H]1OC(C(=O)N2CCCCCCC2)=C[C@@H](c2csc3ccccc23)[C@@H]1CCCO	none
O=C(CSc1ccc(-c2ccc(F)cc2)nn1)NCCc1ccccc1	none
COc1ccccc1C(=O)N/N=C/C(C)=C/c1ccccc1	D2 antagonist 75
CCOC(=O)CN(C(=O)CSc1nnc2c(n1)[nH]c1ccccc12)c1ccccc1	none
Cc1nc(N2CCCC2)ncc1C(=O)Nc1ccccc1	none (no result: D2 antagonist, D2 PAM-2, D2 ag-1)
Cc1ccc(NC(=O)CSc2nnc(-c3cc4occc4n3C)n2-c2ccccc2C)c(Cl)c1	none (no result: D2 antagonist, D2 PAM-2, D2 ag-1, D2 ag-2)
O=C(N[C@H](CO)Cc1ccccc1)[C@H]1O[C@@H](n2ccc(=O)[nH]c2=O)[C@H](O)[C@@H]1O	none (no result: D2 antagonist, D2 PAM-1, D2 ag-2)
COc1ccc(-c2cc(OC(=O)c3ccccc3Cl)c3c(C)oc(C)c3c(=O)c2)cc1OC	none (no result: D2 antagonist, D2 PAM-2, D2 ag-1)
Cc1ccc(C)c(OCc2cc(C(=O)N(C)Cc3nccn3C)no2)c1	D2 ag-2 35.0
CC(C)(CNC(=O)CNC(=O)c1ccc(Cl)cc1Cl)N1CCOCC1	none
CC(=O)Nc1ccc(OC(=O)c2ccc(Cl)cc2)cc1	D2 antagonist 33
N/C(=N\OC(=O)c1ccc2c(c1)OCO2)c1cccc(Br)c1	D2 PAM-2 106.3, D2 ag-1 inconclusive
Cc1oc(-c2cccs2)nc1CN1CCC(C(=O)N2CCCC2)CC1	none
CN1CCCN(Cc2nc(-c3ccc(Cl)cc3)no2)CC1	none
CC1Cc2ccccc2N1C(=O)CN(C)CC(=O)Nc1ccc(F)cc1 (centres undefined)	D2 antagonist 43
COc1cc(OC)c(Nc2nc3ccccc3c3nncn23)cc1Cl	none (no result: D2 antagonist, D2 PAM-2, D2 ag-1)
O=C(Nc1ccccc1)c1ccc(-c2ccccc2Cl)o1	none
OCCN1CCN(Cc2ccc3ccccc3c2)CC1	none
CC1=C(C#N)C(=O)NC(=O)/C1=C/c1ccc(-c2ccc(S(N)(=O)=O)cc2)o1	D2 PAM-1 36.6
CC(=O)Nc1sc(N/N=C\c2ccccc2Cl)nc1-c1cccs1	D2 PAM-2 55
COCc1nnc(NC(=O)C2CC(=O)N(CCc3ccc(F)cc3)C2)s1 (centres undefined)	D2 antagonist 30.1
CCOC(=O)N1CCN(Cc2ccccn2)CC1	D2 PAM-1 44.2
O=C(NC1CC2CCCC(C1)N2Cc1ccccc1)c1ccc([N+](=O)[O-])cc1 (centres undefined)	D2 antagonist 86.6
CN1CCC=C(C(=O)N2c3ccccc3Sc3ccc(Cl)cc32)C1	D2 antagonist 39

Bioassay records deposited in PubChem BioAssay by National Center for Advancing Translational Sciences (NCATS).
